High-throughput results (PubChem BioAssay)
Shown are actives, neighbours in structure and some others; about 14% of the full set was active somewhere.
LASV entry inh – blocks Lassa virus binding to or entry into cells. Potency, µM (doses to about 37.9 µM), usual class: inhibitors. 1.2% of 300,000 active. Lassa virus pseudotype entry inhibition, cell reporter; calls by dose curve; tested in HEK293 cells; note: nearly all actives have a fitted effect of over 50% in size
HCMV inh – blocks human cytomegalovirus replication. 4.5% of 410,000 active. HFF cells, HCMV-luciferase reporter, 72 h; stronger effect = lower value. activity change, negative = inhibition, % at 57.5 µM; in the data active = activity change below about -60%; inconclusive = no clear call, values can overlap the other calls; inactive = above about -39%
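Screen run at 2 compound doses on HFFs infected with reporter HCMV, MOI 1 PFU/cell. Luciferase activity from cell lysates at 72 h post infection gave inhibition relative to buffer-only and Salinomycin wells.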
Pf growth 96h – inhibits malaria parasite growth, 96 h | P. falciparum luciferase reporter growth, 96 h | Potency, µM (highest dose often 28.7 µM), most hits filed as inhibitors | 6.9% of 320,000 active
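Luminescence readout: decreased luciferase signal marks inhibited growth of reporter-expressing P. falciparum in infected red cells (2% hematocrit, 0.05% parasitemia final), exposed to compound two generations (96 h, 37 C, 5% CO2).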
Pf growth 48h – inhibits P. falciparum growth in the first generation, 48 h; P. falciparum luciferase growth in erythrocytes, 48 h; Potency, µM (highest dose often 28.7 µM), most hits filed as inhibitors; 5.9% of 310,000 active; AID 504832
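Luciferase-expressing parasites in RBCs, 2% Hct / 0.1% parasitemia final; RPMI 1640 + 0.5% Albumax; 37 C, 5% CO2, one generation; luminescence read-out, lower signal = inhibition.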
HCV inh – blocks hepatitis C virus; Huh7.5.1 HCVcc-Cre infection, luciferase reporter, 44 h; Potency, µM (highest dose often 41.8 µM), most hits filed as inhibitors; 3.4% of 340,000 active; AID 651820
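Luciferase read-out (15 sec integration) after a 15 min room-temperature substrate step quantifies HCVcc-Cre infection. Cells, 1,000 per well, had compound added 4 h post-plating, then virus at ~0.5 moi, and were cultured 44 h.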
Marburg entry inh – inhibitors of Marburg virus binding or cell entry. Marburg virus pseudotyped entry inhibition, cell reporter. Potency, µM (series often up to 37.8 µM), most hits filed as inhibitors. 1.8% of 300,000 active. AID 540276; calls by dose curve; tested in HEK293 cells
Hits are given with their value; i = inactive; ? = inconclusive; nt = not tested or not shown; [ ] = dose if it differs, or a comment. Unless noted, calls come from the whole dose curve; as a rule, active = well fitted inhibition curve with a large enough effect; inconclusive = small, poorly fitted or top-dose-only effect, or another doubt; inactive = no such curve, though single readings can be large or run the other way.

SMILES | LASV entry inh | HCMV inh | Pf growth 96h | Pf growth 48h | HCV inh | Marburg entry inh
Cc1ccc(CNC(=O)O[C@H]2CC[C@@]34CCCN3C(=O)CCC[C@H]4[C@H]2Cc2ccccc2)o1 | nt | i | nt | nt | nt | nt
COc1cccc(-c2nc3ccc(C(=O)N4CCCC(O)C4)cc3o2)c1 (stereo not drawn) | ? | i | 10.4µM | i | i | i
NC(=O)c1c(NC(=O)CS(=O)(=O)c2ccc(Cl)cc2)sc2c1CCCC2 | i | i | nt | nt | nt | nt
COC(=O)CC1C(=O)NCCN1C(=S)Nc1ccc(F)cc1 (stereo not drawn) | i | i | 3.7µM | i | i | i
Cc1ccc2cccc(NC(=O)C(C)Oc3ccc(Cl)cc3Cl)c2n1 (stereo not drawn) | i | i | nt | nt | nt | ?
COc1ccc(S(=O)(=O)N2CCC(C(=O)N[C@@H](C)C(=O)NCc3ccccn3)CC2)cc1 | nt | i | nt | nt | nt | nt
Cc1cc(N2CCOCC2)ccc1/C=C\[N+](=O)[O-] | 21µM | -98 | i | i | ? | ?
O=c1c(-c2cc(-c3ccccc3)nc3c2COc2ccccc2-3)coc2ccc(Cl)cc12 | i | i | nt | nt | nt | i
COc1ccc(Cn2cc(C(=O)c3ccc(Cl)cc3)c(=O)c3cc4c(cc32)OCO4)cc1 | ? | -98 | nt | nt | nt | ?
O=C(CN1C(=O)NC2(CCCCCC2)C1=O)c1ccc(F)cc1 | i | i | i | i | i | i
Cc1ccc(OCc2ccc(C(=O)Nc3nc4ccccc4n3Cc3ccccc3)o2)c([N+](=O)[O-])c1 | i | i | nt | ? | ? | ?
CC(=O)NC(=S)Nc1ccc(NC(=O)COc2ccc(Cl)cc2Cl)cc1 | i | i | ? | i | ? | ?
COc1cc2[nH]c(C(=O)N3CCC(Cc4ccccc4)CC3)cc2c(OC)c1OC | i | i | 3.7µM | 3.29µM | ? | i
COc1ccc(/C=N/NC(=O)c2ccoc2C)cc1O | ? | i | i | i | i | i
COc1cc(/C=N/n2nnnc2N)ccc1OCc1c(C)no[n+]1[O-] | i | i | ? | i | i | ?
CCOc1cc(S(=O)(=O)N(CC)CC)ccc1F | i | i | nt | i | i | i
CCOC(=O)c1cc2c(=O)n3ccccc3nc2n(CCOC)c1=NC(=O)c1c(-c2ccccc2Cl)noc1C | ? | i | nt | nt | nt | i
CCN1CCN(Cc2ccc(NC(=O)c3ccc(C)c(NC(=O)C4=NN(c5ccccc5)C(=O)C4)c3)cc2C(F)(F)F)CC1 | nt | i | 0.522µM | 0.415µM | i | nt
CCOCC(=O)Nc1nnc(COC)s1 | i | i | ? | i | i | i
CC(C)(C)[C@H](N)C(=O)N[C@H]1CCC2C3CC=C4C[C@@H](O)CC[C@]4(C)C3CC[C@@]21C (stereo partly drawn) | ? | -99 | nt | nt | 11µM | ?
Cc1ccc(OCC(=O)N(Cc2cccc(F)c2)C2CCS(=O)(=O)C2)cc1 (stereo not drawn) | nt | ? | 10.4µM | ? | i | nt
Nc1nc2ccccc2n1Cc1ccc(Cl)c(Cl)c1 | i | i | ? | 10µM | i | 10µM
CCC(C)Sc1ccc([C@H]2N[C@@](CC(C)C)(C(=O)OC)[C@H]3C(=O)N(C)C(=O)[C@@H]23)cc1 (stereo partly drawn) | nt | i | ? | ? | i | nt
O=C(Nc1ccc(Cl)c(C(F)(F)F)c1)C(=O)N1CCCCC1 | i | i | ? | i | i | i
Cc1cc(C(=O)Nc2nc3ccc(S(C)(=O)=O)cc3s2)c(C)o1 | ? | i | i | i | ? | ?
SMILES | LASV entry inh | HCMV inh | Pf growth 96h | Pf growth 48h | HCV inh | Marburg entry inh
Cc1cc(C(=O)NCCc2ccc(Cl)cc2)no1 | i | ? | i | 6.6µM | i | ?
Cc1cn(CC(=O)NCc2ccccn2)c(=O)[nH]c1=O | nt | i | nt | nt | i | nt
O=C(Nc1cccc(C(=O)N2CCCCC2)c1)c1ccc(Cl)cc1 | nt | i | 2.08µM | i | ? | nt
Cc1c(CC(=O)NCCC(=O)O)c(=O)oc2cc3oc4c(c3cc12)CCCC4 | nt | i | i | i | i | nt
CCN(CC)C(=O)CSc1nnc(-c2cc3ccccc3cc2O)n1CC | i | i | i | 8.3µM | ? | i
Cc1nc2sc3c(c2c(=O)o1)CC(C)(C)OC3 | i | i | 15µM | i | i | i
CC(=O)c1ccc(N2CCN(c3ncnc4c3c(-c3ccccc3)cn4-c3ccc(Cl)cc3)CC2)cc1 | ? | i | nt | nt | nt | nt
O=C(CN1c2ccccc2Sc2ccccc21)NNC(=S)Nc1ccc(Cl)cc1 | i | i | i | i | 35µM | i
CCOc1ccc(CCNC(=O)CCC(=O)Nc2ccc3nc(N4CCN(C)CC4)cc(C)c3c2)cc1OCC | nt | i | ? | i | i | nt
C#CCN(C[C@@H]1[C@@H](OC(=O)NCCCCCC)[C@@H](OC(=O)NCCCCCC)Cn2c(=O)ccc(=O)n21)S(=O)(=O)c1ccc(C)cc1 | nt | -103.6 | nt | nt | nt | nt
CC(C)CN1CCN(Cc2cn(C)c3ccccc23)CC1CCO (stereo not drawn) | i | i | ? | i | i | i
